Assay results taken from the OligoGym collection.
Further: reference of the scale not given here.

Each sequence was assayed against DCX (assay: pooled miR-30 sensor sort-seq; sequence = guide strand). Conditions: shRNA.
TCAATTATTAGTATTTAGCTGA was tested, and the sensor-assay potency score (higher = more potent) was 0.00518.
For TTGGGATTGACATTCTTGGTGT, the sensor-assay potency score (higher = more potent) was 0.0923.
For TCTAGTAGTACATATACCGCAA, the sensor-assay potency score (higher = more potent) was 0.223.
For TAGAGTTTTTTGACAACCCCGG, the sensor-assay potency score (higher = more potent) was -0.351.
Sequence TTAAAGAACTTACCACACGTGG has a sensor-assay potency score (higher = more potent) of -0.728.
TTTCTGGCTATAACTATTCTAA was tested, and the sensor-assay potency score (higher = more potent) was -0.801.
With TTACTTGTGACTGTGGAGGAGA the sensor-assay potency score (higher = more potent) was -0.0876.
For TTAACACCTACAATCTGGCTTC, the sensor-assay potency score (higher = more potent) was 0.157.
TACAACTGTAAGACAACTGGGA was tested, and the sensor-assay potency score (higher = more potent) was 0.406.
TTGTATACAAGTCATAAGGGAT was tested, and the sensor-assay potency score (higher = more potent) was -0.914.
In the case of TAAATTAACACCTACAATCTGG, the sensor-assay potency score (higher = more potent) is reported as -0.105.
For ATTCTTGGTGTACTCCACCTTT, the sensor-assay potency score (higher = more potent) was -0.629.
Sequence TACAAGGTGACTTCTGTTGTGC has a sensor-assay potency score (higher = more potent) of 0.124.
Sequence TAACATAGAATATAAACTGAGA has a sensor-assay potency score (higher = more potent) of -0.639.
TTGAATGCTGCGAATCTTCAGC showed a sensor-assay potency score (higher = more potent) of -0.1.
With TCTATCTTAAAACAGCTGCAGG the sensor-assay potency score (higher = more potent) was -0.806.
TTCATTTAAATCAACTCCGATT was tested, and the sensor-assay potency score (higher = more potent) was -0.375.
TATTCATCTTGTTTTCTCCTGG was tested, and the sensor-assay potency score (higher = more potent) was 0.366.

These sequences were tested against DDAH1 in the same assay as above. Conditions: shRNA.
In the case of TTCATCTTTCATCTCTACTATA, the sensor-assay potency score (higher = more potent) is reported as -1.1.
TTAATTAAAACTGAGCAGCAGG gave a sensor-assay potency score (higher = more potent) of -0.0699.
Sequence TAAACCTTTGCACTTTCTGGAT has a sensor-assay potency score (higher = more potent) of -0.647.
TACAGTTTGCTGCTATGTCATC was tested, and the sensor-assay potency score (higher = more potent) was -1.54.
For TTTCTGGATACTCTTCCGGGGT, the sensor-assay potency score (higher = more potent) was -1.06.
TTGCATGATCTTAAGGGCCTTC gave a sensor-assay potency score (higher = more potent) of -0.108.
Work on TTTCATCTCTACTATATTGAGC yielded a sensor-assay potency score (higher = more potent) of -0.645.
Sequence TTAGATATATACAGTTTGCTGC has a sensor-assay potency score (higher = more potent) of -0.536.
Sequence TACTATATTGAGCTGAAGTTTT has a sensor-assay potency score (higher = more potent) of -1.16.
Work on TAAAACATCTCCGCCATCTAAA yielded a sensor-assay potency score (higher = more potent) of -0.943.
Work on ATCTCTACTATATTGAGCTGAA yielded a sensor-assay potency score (higher = more potent) of -0.824.
TAAAGTTGCATTTTCATCTTTC showed a sensor-assay potency score (higher = more potent) of 0.237.

Each sequence was assayed against DDB2 in the same assay as above. Conditions: shRNA.
AACTCGGATCTCGCTCTTCTGG gave a sensor-assay potency score (higher = more potent) of -1.5.
TTTAGTTCCAAGATAACCTTGG was tested, and the sensor-assay potency score (higher = more potent) was 0.69.
For TCAAATAACTGCTTGATCCCTC, the sensor-assay potency score (higher = more potent) was 0.323.
Sequence TACAATCTCGGAGGTCTTCTGG has a sensor-assay potency score (higher = more potent) of -0.449.
AACTTTTGAAATTAGGATCTGG was tested, and the sensor-assay potency score (higher = more potent) was 0.321.
TGACACATCATCTTCCCTGAGT gave a sensor-assay potency score (higher = more potent) of 0.0365.
TTTGAAATTAGGATCTGGGTAT gave a sensor-assay potency score (higher = more potent) of -0.00871.
TTTAACAAATCGCCACCTCTGC gave a sensor-assay potency score (higher = more potent) of -0.868.
TCTGAGTCACATCTTCTGCTAG gave a sensor-assay potency score (higher = more potent) of -0.241.
TACAACTTTTGAAATTAGGATC was tested, and the sensor-assay potency score (higher = more potent) was -0.816.
